The test addresses PUM1 PUF domain R4-GWP (Homo sapiens, UniProt Q14671 828-1176, N971G;H972W;Q975P). Nature of the test: yeast three-hybrid, YBZ-1, SC-Leu-His + 0.5 mM 3-AT, 4 days. The conditions noted are these: tags: N-Gal4 AD-HA kept; label: inside an RPR1-promoter hybrid RNA with tandem MS2 sites; ssRNA. The method in brief: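 The interaction score is the logarithmic change in variant frequency from input to selection. It uses log2, with a pseudocount of 1 for absent variants, and frequencies came from PCR-amplified, Illumina-sequenced repeat regions. The libraries were Pumilio-1 PUF domains randomized at the three base-contacting residues per repeat, co-expressed with matching RNA elements in strain YBZ-1 (LexA–MS2 coat fusion, HIS3 reporter). Plating lasted four days on SC-Leu (input) or SC-Leu-His + 0.5 mM 3-AT (selection).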
For “GGCUAGAACUAGUGGAUCCCCCGGCGCCCGGCGGCUCGAGCCCGGGUAAGUGUAAAUAGUCUGCAUGCCGCCGGGCGCCAUGCCUGCAGGUCGACUCUAGAAAACAUG”, the binding signal is 6.31 log2 enrichment (interaction score). As for “GGCUAGAACUAGUGGAUCCCCCGGCGCCCGGCGGCUCGAGCCCGGGUAAGUGUACAUAGUCUGCAUGCCGCCGGGCGCCAUGCCUGCAGGUCGACUCUAGAAAACAUG”, the figure is 7 log2 enrichment (interaction score); as for “GGCUAGAACUAGUGGAUCCCCCGGCGCCCGGCGGCUCGAGCCCGGGUAAGUGUAUAUAGUCUGCAUGCCGCCGGGCGCCAUGCCUGCAGGUCGACUCUAGAAAACAUG”, 7.78 log2 enrichment (interaction score).

The record behind these values is publication PMC8384837, “Expanding the binding specificity for RNA recognition by a PUF domain”.
